A short description of assay [1]: Human pregnane X receptor (PXR) small molecule agonists, qHTS cell viability counter screen (AID 1346977). Note: nearly all actives have a fitted effect of over 50% in size. Note: potency is the fitted concentration of half-maximal effect. The essentials:
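Cytotoxicity counter screen run in the same wells as the PXR luciferase assay, using PXR-Luc HepG2 cells in charcoal-stripped serum medium. Viability: CellTiter-Fluor fluorescence after 24hr compound treatment.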
A general note: qHTS replaces the single test concentration by a dilution series.

Assay [2] can be described thus: Caspase-3/7 induction in HepG2 cells by small molecules, qHTS assay (AID 1346978). Note: nearly all actives have a fitted effect of over 15% in size. Note: potency is the fitted concentration of half-maximal effect. The essentials: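 Caspase-3/7 induction was measured by Caspase-Glo 3/7 luminescence (30 min, room temperature) after a 17 hr compound exposure of wild-type HepG2 cells seeded at 2,000 per well and pre-incubated 5 hr.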
A short description of assay [3]: Caspase-3/7 induction in CHO-K1 cells by small molecules, qHTS cell viability counter screen (AID 1346979). Note: nearly all actives have a fitted effect of over 35% in size. Note: potency is the fitted concentration of half-maximal effect. The essentials: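 Cytotoxicity counter screen run in parallel with the caspase-3/7 assay: CHO-K1 cells, 16hr compound treatment at 37C, then CellTiter-Fluor for 1hr before fluorescence reading.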
A short description of assay [4]: Caspase-3/7 induction in HepG2 cells by small molecules, qHTS cell viability counter screen (AID 1346981). Note: series mostly up to about 92 µM; nearly all actives have a fitted effect of over 30% in size. Summed up: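 In this quantitative HTS counter screen, compounds delivered in DMSO were left on unmodified HepG2 cells for 16 hr at 37 C. Viability was then determined fluorometrically with CellTiter-Fluor, in parallel with caspase-3/7 induction in the same wells.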

Assay [5] has as its target Acetylcholinesterase (Homo sapiens) (UniProt P22303). As to the kind of experiment: Acetylcholinesterase (AChE) small molecule antagonists: enzyme-based qHTS assay (AID 1347397; calls by dose curve; note: nearly all actives have a fitted effect of over 55% in size). Particulars: Potency: AChE enzyme activity inhibition. The essentials:
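First, recombinant human AChE (50 mU/mL as dispensed) received test compound or DMSO. Second, plates stood 30 min at room temperature. Third, DTNB and acetylthiocholine were added, followed by 10 min at room temperature and colorimetric detection.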

For assay [6] the target is unchanged. As to the kind of experiment: Acetylcholinesterase (AChE) small molecule antagonists: fluorescence cell-based qHTS assay (AID 1347398; calls by dose curve; note: nearly all actives have a fitted effect of over 50% in size). The settings on record: Potency: AChE activity. The essentials:
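Homogeneous quantitative HTS format. SH-SY5Y cells seeded at 2,000 per well settle overnight at 37 C. Compound pretreatment runs 30 min (37 C, 5% CO2); substrate/probe mix then reacts 40 min at RT before reading 490/520 nm.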

Assay [7] has the same target. As to the kind of experiment: Acetylcholinesterase (AChE) small molecule antagonists: enzyme-based qHTS assay with human liver microsomes (AID 1347399; calls by dose curve; note: nearly all actives have a fitted effect of over 60% in size). The settings on record: Potency: qHTS inhibition. Summed up: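 Recombinant human AChE (50 mU/mL in the enzyme mix) and human liver microsomes (0.25 mg/mL final) were preincubated with compound and NADPH (0.25 mg/mL final) for 30 min at 37 C. Acetylthiocholine/DTNB was then added; thiocholine was read colorimetrically after 10 min at room temperature.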

The target of assay [8] is Cytochrome P450 2D6 (Homo sapiens) (UniProt P10635). As to the kind of experiment: Cytochrome P450 Family 2 Subfamily D Member 6 (CYP2D6) small molecule antagonists: luciferase reporter qHTS assay (AID 1671196). For activity change, negative = inhibition: series mostly up to about 120 µM. Note: nearly all actives have a fitted effect of over 50% in size. Note: potency is the fitted concentration of half-maximal effect. Summed up: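 Test chemicals meet CYP2D6 plus proluciferin substrate (10 min, RT); NADPH regenerating solution then drives turnover for 1 h. Detection reagent halts the reaction; luminescence measured after 20 min.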
On the technique in general: Reporter assays use an easily measured gene product as a stand-in for the process of interest.

Assay [9] addresses Cytochrome P450 2C19 (Homo sapiens) (UniProt P33261). As to the kind of experiment: Cytochrome P450 Family 2 Subfamily C Member 19 (CYP2C19) small molecule antagonists: luciferase reporter qHTS assay (AID 1671197). For activity change, negative = inhibition: series mostly up to about 120 µM. Note: nearly all actives have a fitted effect of over 65% in size. Note: potency is the fitted concentration of half-maximal effect. The essentials:
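Relative luminescence units recorded 20 min after the detection reagent stopped a 1 h, 37C CYP2C19 reaction on proluciferin substrate, which was started by NADPH regeneration following 10 min room-temperature compound preincubation; ketoconazole positive control.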

In assay [10] the target is Voltage-gated inwardly rectifying potassium channel KCNH2 (Homo sapiens) (UniProt Q12809). As to the kind of experiment: Human Ether-a-go-go-Related Gene (hERG) channel small molecule antagonists: fluorescence cell-based qHTS assay (AID 1671200).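 Note: hERG-expressing U2OS cells given a thallium stimulus after FluxOR II dye loading; series mostly up to about 77 µM; nearly all actives have a fitted effect of over 50% in size.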 Summed up:
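Fluorescence at 540 nm emission (480 nm excitation) was recorded kinetically for 2 min at 1-second intervals once the thallium-containing stimulus reached cells previously loaded with FluxOR II dye.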
Background: The hERG channel carries a current that helps repolarise heart muscle cells.

Assay [11] concerns the target Cytochrome P450 3A4 (Homo sapiens) (UniProt P08684). As to the kind of experiment: Cytochrome P450 Family 3 Subfamily A Member 4 (CYP3A4) small molecule antagonists: luciferase reporter qHTS assay (AID 1671201). Summed up:
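qHTS, 1536-well. CYP3A4 + proluciferin substrate, cpd 10 min RT → NADPH regen 1 h RT → detection reagent 20 min → luminescence (RLU). Ketoconazole positive control.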

Assay [12] is described as follows: Caspase-3/7 induction in CHO-K1 cells by small molecules, qHTS assay (AID 1346980). Note: nearly all actives have a fitted effect of over 15% in size. The essentials: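 Luminescent Caspase-Glo 3/7 read (30min, room temperature) quantified apoptosis induction. Cells were wild-type CHO-K1, treated with compound for 17hr at 37 C and 5% CO2.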
In assay [13] the target is Nuclear receptor subfamily 1 group I member 2 (Homo sapiens) (UniProt O75469). The assay can be described thus: Human pregnane X receptor (PXR) small molecule agonists, qHTS assay (AID 1346982). Note: nearly all actives have a fitted effect of over 35% in size. Note: potency is the fitted concentration of half-maximal effect. Summed up: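 Reporter HepG2 cells expressing PXR-Luc are cultured in charcoal-stripped FBS (5%), treated with compounds for 24 hr at 37 C, and assayed by ONE-Glo luminescence after 30 min at room temperature.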

In assay [14] the target is Acetylcholinesterase (Homo sapiens) (UniProt P22303). The assay can be described thus: Acetylcholinesterase (AChE) small molecule antagonists: colormetric cell-based qHTS assay (AID 1347395; calls by dose curve; note: nearly all actives have a fitted effect of over 30% in size). The essentials: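 Cells (SH-SY5Y, 2,000 per well) are seeded and left overnight at 37 C. Compound is added for 30 min, then DTNB and acetylthiocholine for a further 90 min at 37 C before absorbance-based thiocholine detection.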

The target in assay [15] is Cytochrome P450 2C9 (Homo sapiens) (UniProt P11712). The assay can be described thus: Cytochrome P450 Family 2 Subfamily C Member 9 (CYP2C9) small molecule antagonists: luciferase reporter qHTS assay (AID 1671198). For activity change, negative = inhibition: series mostly up to about 120 µM. Note: nearly all actives have a fitted effect of over 50% in size. Note: potency is the fitted concentration of half-maximal effect. Summed up: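 Enzyme-substrate mix preincubated with compound 10 min at room temperature; reaction started with NADPH regeneration solution, 1 h 37C. Luminescent luciferin product read after 20 min detection reagent.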

For assay [16], the target named is Cytochrome P450 1A2 (Homo sapiens) (UniProt P05177). The assay can be described thus: Cytochrome P450 Family 1 Subfamily A Member 2 (CYP1A2) small molecule antagonists: luciferase reporter qHTS assay (AID 1671199). For activity change, negative = inhibition: series mostly up to about 120 µM. Note: nearly all actives have a fitted effect of over 50% in size. Note: potency is the fitted concentration of half-maximal effect. The essentials:
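Steps: enzyme-substrate mix dispensed; test compounds and furafylline control pinned in; 10 min room temperature; NADPH regeneration solution added, 1 h; reaction stopped with luciferin detection reagent; luminescence read after 20 min.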

Unmarked numbers belong to inactive results. Results filed as inconclusive are left out. Activity calls are given as the source filed them. Unless noted, calls come from the whole dose curve; as a rule, active = well fitted curve in the direction sought with a large enough effect in the repeat runs; inconclusive = weak or mixed curves; inactive = no such curve, though single readings can be large; an effect the other way counts as inactive or inconclusive.
% is set by controls: 0 for no effect and ±100 for the full control effect.

Cytochrome P450 2D6 (Homo sapiens), sequence (P10635 whole entry, looked up): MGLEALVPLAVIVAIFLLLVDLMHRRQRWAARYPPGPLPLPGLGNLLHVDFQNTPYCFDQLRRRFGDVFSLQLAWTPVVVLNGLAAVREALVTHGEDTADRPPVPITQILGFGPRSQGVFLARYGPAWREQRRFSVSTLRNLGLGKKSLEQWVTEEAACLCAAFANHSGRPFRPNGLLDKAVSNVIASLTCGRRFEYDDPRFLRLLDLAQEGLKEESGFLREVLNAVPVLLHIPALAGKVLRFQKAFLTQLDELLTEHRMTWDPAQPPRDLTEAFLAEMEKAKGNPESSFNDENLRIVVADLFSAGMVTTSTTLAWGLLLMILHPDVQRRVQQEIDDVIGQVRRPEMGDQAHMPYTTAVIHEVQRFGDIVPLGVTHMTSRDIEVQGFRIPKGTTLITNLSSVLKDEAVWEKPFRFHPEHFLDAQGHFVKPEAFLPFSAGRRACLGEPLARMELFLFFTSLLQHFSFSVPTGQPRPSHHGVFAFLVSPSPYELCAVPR
Nuclear receptor subfamily 1 group I member 2 (Homo sapiens), sequence (O75469 whole entry, looked up): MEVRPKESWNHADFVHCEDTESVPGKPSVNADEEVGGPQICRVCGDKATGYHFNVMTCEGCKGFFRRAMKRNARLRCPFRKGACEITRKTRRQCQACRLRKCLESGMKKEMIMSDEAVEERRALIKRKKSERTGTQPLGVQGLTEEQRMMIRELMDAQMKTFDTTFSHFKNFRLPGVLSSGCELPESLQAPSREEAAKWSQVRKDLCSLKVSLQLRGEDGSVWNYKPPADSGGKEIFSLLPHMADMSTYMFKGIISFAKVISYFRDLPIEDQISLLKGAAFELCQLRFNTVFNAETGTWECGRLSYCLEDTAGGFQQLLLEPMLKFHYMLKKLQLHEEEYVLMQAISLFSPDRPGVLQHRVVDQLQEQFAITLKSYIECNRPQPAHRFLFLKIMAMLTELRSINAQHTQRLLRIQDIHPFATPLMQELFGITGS
Voltage-gated inwardly rectifying potassium channel KCNH2 (Homo sapiens), sequence (Q12809 whole entry, looked up): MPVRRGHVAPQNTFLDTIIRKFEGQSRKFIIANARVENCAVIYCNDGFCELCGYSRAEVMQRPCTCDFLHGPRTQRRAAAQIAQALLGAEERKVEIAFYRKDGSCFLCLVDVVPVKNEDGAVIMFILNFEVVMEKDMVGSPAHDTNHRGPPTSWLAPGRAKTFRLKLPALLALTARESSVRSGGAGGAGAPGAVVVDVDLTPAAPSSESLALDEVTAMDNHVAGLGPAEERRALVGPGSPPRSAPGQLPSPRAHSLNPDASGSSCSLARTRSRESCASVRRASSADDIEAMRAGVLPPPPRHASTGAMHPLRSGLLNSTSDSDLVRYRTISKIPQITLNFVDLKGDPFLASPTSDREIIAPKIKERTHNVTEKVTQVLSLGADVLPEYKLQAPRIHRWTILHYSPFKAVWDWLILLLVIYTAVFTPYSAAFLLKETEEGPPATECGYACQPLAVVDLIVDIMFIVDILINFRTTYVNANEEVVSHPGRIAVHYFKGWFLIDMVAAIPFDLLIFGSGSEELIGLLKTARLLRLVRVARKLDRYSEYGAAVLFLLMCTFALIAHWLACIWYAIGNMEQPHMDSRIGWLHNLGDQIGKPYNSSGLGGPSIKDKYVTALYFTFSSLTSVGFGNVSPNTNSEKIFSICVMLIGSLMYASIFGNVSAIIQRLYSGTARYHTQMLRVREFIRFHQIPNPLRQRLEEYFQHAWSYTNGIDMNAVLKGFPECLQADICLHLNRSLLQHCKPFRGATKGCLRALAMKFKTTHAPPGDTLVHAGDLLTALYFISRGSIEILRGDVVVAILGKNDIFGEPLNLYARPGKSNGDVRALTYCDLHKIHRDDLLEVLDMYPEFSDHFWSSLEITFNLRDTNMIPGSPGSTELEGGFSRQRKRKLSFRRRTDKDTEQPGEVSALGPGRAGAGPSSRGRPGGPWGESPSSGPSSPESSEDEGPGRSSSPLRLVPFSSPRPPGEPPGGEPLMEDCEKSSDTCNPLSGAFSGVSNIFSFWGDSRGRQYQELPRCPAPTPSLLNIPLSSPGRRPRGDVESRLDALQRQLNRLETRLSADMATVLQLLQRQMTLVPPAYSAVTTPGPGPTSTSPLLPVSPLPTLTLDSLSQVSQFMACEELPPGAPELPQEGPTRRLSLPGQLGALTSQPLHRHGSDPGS
Cytochrome P450 2C9 (Homo sapiens), sequence (P11712 whole entry, looked up): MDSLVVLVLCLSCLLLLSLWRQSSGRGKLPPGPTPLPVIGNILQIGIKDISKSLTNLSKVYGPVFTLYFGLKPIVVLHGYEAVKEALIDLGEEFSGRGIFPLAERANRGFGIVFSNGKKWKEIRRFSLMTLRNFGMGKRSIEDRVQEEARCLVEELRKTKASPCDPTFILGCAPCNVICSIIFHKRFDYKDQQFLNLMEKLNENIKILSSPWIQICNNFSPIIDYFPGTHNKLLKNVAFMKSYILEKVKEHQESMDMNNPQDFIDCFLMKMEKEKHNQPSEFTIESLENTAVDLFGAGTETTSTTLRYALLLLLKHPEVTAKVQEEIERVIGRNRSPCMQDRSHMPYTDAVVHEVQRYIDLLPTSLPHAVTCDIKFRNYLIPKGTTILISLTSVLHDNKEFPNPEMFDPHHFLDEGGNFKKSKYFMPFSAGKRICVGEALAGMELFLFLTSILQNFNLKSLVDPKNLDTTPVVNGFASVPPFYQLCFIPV
Cytochrome P450 2C19 (Homo sapiens), sequence (P33261 whole entry, looked up): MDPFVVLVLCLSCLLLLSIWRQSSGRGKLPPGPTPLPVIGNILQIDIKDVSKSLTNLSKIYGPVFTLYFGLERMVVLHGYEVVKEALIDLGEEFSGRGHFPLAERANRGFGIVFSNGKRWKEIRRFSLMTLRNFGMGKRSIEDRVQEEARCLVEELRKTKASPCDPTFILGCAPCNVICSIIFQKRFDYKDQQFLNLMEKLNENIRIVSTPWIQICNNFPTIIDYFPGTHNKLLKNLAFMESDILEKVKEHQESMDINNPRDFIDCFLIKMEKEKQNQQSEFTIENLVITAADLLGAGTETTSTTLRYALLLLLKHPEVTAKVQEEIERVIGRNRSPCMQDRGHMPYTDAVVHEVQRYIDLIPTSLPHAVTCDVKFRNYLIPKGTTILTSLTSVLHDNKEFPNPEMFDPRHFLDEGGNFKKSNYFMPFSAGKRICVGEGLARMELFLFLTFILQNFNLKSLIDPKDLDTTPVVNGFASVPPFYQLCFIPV
Cytochrome P450 3A4 (Homo sapiens), sequence (P08684 whole entry, looked up): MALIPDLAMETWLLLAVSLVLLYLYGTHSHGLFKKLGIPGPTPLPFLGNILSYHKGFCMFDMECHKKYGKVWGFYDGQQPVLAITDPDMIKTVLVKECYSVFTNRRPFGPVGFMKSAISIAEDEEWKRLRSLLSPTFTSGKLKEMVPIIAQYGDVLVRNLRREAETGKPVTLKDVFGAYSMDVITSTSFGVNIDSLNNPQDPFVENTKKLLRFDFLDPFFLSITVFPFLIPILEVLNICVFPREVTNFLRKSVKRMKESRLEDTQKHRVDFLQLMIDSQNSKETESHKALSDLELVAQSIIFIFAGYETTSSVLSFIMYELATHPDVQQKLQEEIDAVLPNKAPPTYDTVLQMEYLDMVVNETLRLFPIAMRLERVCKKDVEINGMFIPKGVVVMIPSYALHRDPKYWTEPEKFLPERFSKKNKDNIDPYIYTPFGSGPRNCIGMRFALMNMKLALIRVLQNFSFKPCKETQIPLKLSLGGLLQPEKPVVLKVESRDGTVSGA
Cytochrome P450 1A2 (Homo sapiens), sequence (P05177 whole entry, looked up): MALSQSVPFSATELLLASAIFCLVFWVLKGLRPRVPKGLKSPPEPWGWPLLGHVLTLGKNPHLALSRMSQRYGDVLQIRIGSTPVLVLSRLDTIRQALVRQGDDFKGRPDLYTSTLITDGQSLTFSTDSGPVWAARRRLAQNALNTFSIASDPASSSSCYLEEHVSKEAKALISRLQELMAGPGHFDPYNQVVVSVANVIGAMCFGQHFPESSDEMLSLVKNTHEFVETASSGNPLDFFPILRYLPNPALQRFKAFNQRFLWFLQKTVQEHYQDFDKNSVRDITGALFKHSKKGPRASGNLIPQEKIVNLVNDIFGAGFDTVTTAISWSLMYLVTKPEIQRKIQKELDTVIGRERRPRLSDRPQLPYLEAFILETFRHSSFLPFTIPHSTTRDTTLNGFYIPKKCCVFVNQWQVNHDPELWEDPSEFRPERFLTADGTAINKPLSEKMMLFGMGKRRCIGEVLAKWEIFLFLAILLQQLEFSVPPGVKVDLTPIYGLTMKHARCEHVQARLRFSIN
Acetylcholinesterase (Homo sapiens), sequence (P22303 whole entry, looked up): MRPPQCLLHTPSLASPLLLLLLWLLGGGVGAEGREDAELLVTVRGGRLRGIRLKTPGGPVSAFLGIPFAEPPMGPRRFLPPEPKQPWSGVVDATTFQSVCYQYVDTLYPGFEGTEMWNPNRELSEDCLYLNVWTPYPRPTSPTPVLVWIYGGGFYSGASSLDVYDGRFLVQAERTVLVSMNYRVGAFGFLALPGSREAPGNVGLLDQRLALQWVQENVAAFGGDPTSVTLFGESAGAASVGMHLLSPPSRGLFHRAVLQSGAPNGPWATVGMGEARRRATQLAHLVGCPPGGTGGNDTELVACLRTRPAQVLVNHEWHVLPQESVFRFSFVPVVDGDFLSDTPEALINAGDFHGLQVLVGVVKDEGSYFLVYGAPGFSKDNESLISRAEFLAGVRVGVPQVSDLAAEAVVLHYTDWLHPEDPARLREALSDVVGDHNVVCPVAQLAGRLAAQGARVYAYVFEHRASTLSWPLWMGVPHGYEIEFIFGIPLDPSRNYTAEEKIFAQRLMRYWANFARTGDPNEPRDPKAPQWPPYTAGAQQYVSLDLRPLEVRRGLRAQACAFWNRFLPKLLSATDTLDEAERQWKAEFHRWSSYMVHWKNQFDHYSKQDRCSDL

With `CSSC`, the Potency entry in assay [1], in assay [3], in assay [4], in assay [5], in assay [6] and in assay [7] was “inactive” throughout. In addition, the Potency result in assay [8], in assay [10] and in assay [11] was “inactive” each time. Moreover, the Potency is 24.6 µM (active) in assay [2] and 80.6 µM (active) in assay [9].

Regarding `[Cl-].[Cl-].[Sn+2]`, the Potency result in assay [1], in assay [2], in assay [3], in assay [12] and in assay [10] was “inactive” in each case.

As to `CC1(C)[C@H](/C=C2\CCSC2=O)[C@@H]1C(=O)OCc1coc(Cc2ccccc2)c1`, the Potency result in assay [1], in assay [2], in [4], in [14], in assay [6] and in [7] was “inactive” throughout. For the same molecule, the Potency entry in assay [10] is “inactive”. The Potency is 61.1 µM (active) in assay [3]; 21.7 µM (active) in [13]; 39.9 µM (active) in assay [8]; 2.24 µM (active) in [9]; 1.26 µM (active) in assay [15]; 22.4 µM (active) in [16].

Turning to `NC(=O)C(Cl)Cl`, the Potency entry in assay [1], in assay [2], in assay [3], in [4], in assay [13] and in assay [14] was “inactive” in each case. Moreover, the Potency result in [5], in assay [6], in assay [7], in assay [8], in assay [9] and in assay [15] was “inactive” each time. For the same molecule, the Potency entry in assay [16], in assay [10] and in assay [11] was “inactive” each time.

Regarding `CC(=O)[O-].CC(=O)[O-].CC(=O)[O-].[Sb+3]`, the activity change, negative = cytotoxicity is 2.16% [at 3.27 µM] in [1], 4.75% [at 3.27 µM] in [3] and -0.0636% [at 3.27 µM] in [4]. Also, the caspase activation in [2] was 1.01% [at 3.27 µM]. Besides, the activity change, negative = inhibition in assay [10] was 0.0833% [at 2.72 µM].

Take `CC(Cc1ccccc1)N(C)Cc1ccco1` (configuration not stated): the Potency entry in assay [1], in assay [2], in [3], in assay [4], in assay [13] and in [14] was “inactive” each time. For the same molecule, the Potency result in [5], in assay [6], in assay [7], in assay [15], in [16] and in [10] was “inactive” in each case. For the same molecule, in assay [11], the Potency entry is “inactive”. Besides, the figures for the Potency in assay [8] and in assay [9] were 0.776 µM (active) and 7.76 µM (active), respectively.

Turning to `CC(C)N(C(=O)SC/C(Cl)=C/Cl)C(C)C`, the Potency result in assay [1], in assay [2], in assay [3], in [12], in [5] and in [6] was “inactive” throughout. The Potency result in assay [7] and in assay [8] was “inactive” in each case. Further, the figures for the Potency in assay [9] and in [15] were 3.19 µM (active) and 31.9 µM (active), respectively.

Consider `CO/N=C(/C1=NOCCO1)c1ccccc1Oc1ncnc(Oc2ccccc2Cl)c1F`, for which the Potency in assay [1] is 9.68 µM (active); in assay [3], 1.72 µM (active); in assay [13], 27.3 µM (active); in assay [9] it was 7.96 µM (active); in [15] it was 11.2 µM (active); in assay [16] it was 25.2 µM (active). In addition, the Potency result in assay [2], in [14], in assay [5], in assay [6], in [7] and in [8] was “inactive” throughout. In addition, in assay [10], the Potency result is “inactive”.
